Records with an inconclusive call do not appear. Calls of active or inactive are those of the source. Unless noted, the call rests on the fitted dose curve; in most records, active means well fitted curve in the direction sought with a large enough effect in the repeat runs; inconclusive means weak or mixed curves; inactive means no such curve, though single readings can be large; an effect the other way counts as inactive or inconclusive.
Tests used:
[1] = qHTS assay to identify small molecule agonists of the androgen receptor (AR) signaling pathway in the presence of an antagonist - cell viability counter screen (AID 1259379); further: nearly all actives have a fitted effect of over 25% in size; further: potency means the concentration at half of the fitted maximal effect
Outline: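 Cells: MDA-kb2 (MMTV-luc, AR and GR elements), 3,000/well, 5 hr settle. Added: nilutamide 3.0uM final, then compounds (15 conc.). Incubation: 16 hr, 37C, no CO2. Read-out: CellTiter-Fluor, 1 hr, fluorescence.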

[2] = qHTS assay to identify small molecule agonists of the estrogen receptor beta (ER-beta) signaling pathway - cell viability counter screen (AID 1259380); further: nearly all actives have a fitted effect of over 30% in size; further: potency means the concentration at half of the fitted maximal effect
Outline: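 HEK293T ER-beta-UAS-bla; 2% CS-FBS; 6 hr pre-plate, 16 hr cpd at 37C/5% CO2; LiveBLAzer read first, then CellTiter-Glo 30 min RT, luminescence.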

[3] = target: Androgen receptor (Homo sapiens) (UniProt P10275); assay: qHTS assay to identify small molecule agonists of the androgen receptor (AR) signaling pathway in the presence of an antagonist (AID 1259381; calls by dose curve; further: nearly all actives have a fitted effect of over 15% in size; further: potency means the concentration at half of the fitted maximal effect)
Outline: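 MDA-kb2 cells, 3,000/well, rested 5hr at 37C/0% CO2 → nilutamide 3.0uM final or buffer → compounds, 15 conc. → 16hr at 37C → ONE-Glo, 30min RT → luminescence.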

[4] = qHTS assay to identify small molecule antagonists of the estrogen receptor beta (ER-beta) signaling pathway - cell viability counter screen (AID 1259382); further: nearly all actives have a fitted effect of over 55% in size; further: potency means the concentration at half of the fitted maximal effect
Outline: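 Cells: ER-beta-UAS-bla HEK293T, 2,000/well, 2% CS-FBS, 6 hr settle. Cpd + E2 (1nM final), 16 hr, 37C/5% CO2. Bla FRET substrate 2 hr RT, then CellTiter-Glo 30 min RT, luminescence.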

[5] = target: Estrogen receptor (Homo sapiens) (UniProt P03372); assay: qHTS assay to identify small molecule agonists of the estrogen receptor alpha (ER-alpha) signaling pathway in the presence of an antagonist (AID 1259383; calls by dose curve; further: nearly all actives have a fitted effect of over 15% in size; further: potency means the concentration at half of the fitted maximal effect; on activation: top concentration of the series differs between compounds)
Outline: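 VM7Luc4E2, endog. ER-alpha + 4×ERE-luc; charcoal-stripped FBS, phenol red-free, 5 d; 24hr plating; +10.0nM ICI-182,780 (final); cpds 15 conc, 22hr, 37C/5% CO2; ONE-Glo luminescence.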

[6] = qHTS assay to identify small molecule agonists of the estrogen receptor alpha (ER-alpha) signaling pathway in the presence of an antagonist - cell viability counter screen (AID 1259386);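 further: cells exposed to compounds for 22 h at 37 °C before the viability read; nearly all actives have a fitted effect of over 30% in size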; further: potency means the concentration at half of the fitted maximal effect
Outline: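 VM7Luc4E2, stripped-serum pre-culture 5 d; 24hr plating; +ICI-182,780 10.0nM final; cpds 15 conc, 22hr, 37C/5% CO2; CellTiter-Fluor added at 21hr, fluorescence 1hr later.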

[7] = target: Progesterone receptor (Homo sapiens) (UniProt P06401); assay: qHTS assay to identify small molecule agonists of the progesterone receptor (PR) signaling pathway (AID 1346784; calls by dose curve; further: nearly all actives have a fitted effect of over 30% in size)
Outline: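 Reporter assay, GripTite PR-UAS-bla HEK 293T cells: 16 hr exposure to DMSO-dissolved compounds at 37C, 5% CO2, in steroid-depleted (2% charcoal-stripped FBS) medium; beta-lactamase measured by FRET fluorescence.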

[8] = qHTS assay to identify small molecule antagonists of the progesterone receptor (PR) signaling pathway - cell viability counter screen (AID 1346798); further: nearly all actives have a fitted effect of over 50% in size; further: potency means the concentration at half of the fitted maximal effect
Outline: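 In the same plates used for the beta-lactamase readout, cell viability of compound- and R5020-treated PR-UAS-bla HEK293T cells (16 hr, 37C) was assessed by CellTiter-Glo luminescence.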

[9] = qHTS assay to identify small molecule agonists of the progesterone receptor (PR) signaling pathway - cell viability counter screen (AID 1346799; calls by dose curve; further: nearly all actives have a fitted effect of over 45% in size; further: potency means the concentration at half of the fitted maximal effect)
Outline: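 Multiplexed viability read: CellTiter-Glo luminescence, 30 min RT, following LiveBLAzer FRET measurement on PR-UAS-bla HEK293T cells exposed to compounds 16 hr.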

[10] = qHTS assay to identify small molecule agonists of the TGF-beta/Smad signaling pathway - cell viability counter screen (AID 1346829); further: nearly all actives have a fitted effect of over 45% in size; further: potency means the concentration at half of the fitted maximal effect
Outline: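 SBE-bla HEK 293T cells plated overnight, compound exposure 5 hr at 37 C. Viability read in the same wells by CellTiter-Glo luminescence after 30 min at room temperature, following the beta-lactamase read.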

[11] = qHTS assay to identify small molecule agonists of the TGF-beta/Smad signaling pathway (AID 1346859; active means well fitted activation curve with a large enough effect in the signal ratio in the repeat runs, not every such curve was filed as active; the % refers to the signal ratio; further: series mostly up to about 77 µM)
Outline: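 Screening used HEK 293T SBE-bla cells at 4,000/well. Test agents: 5 hr, 37 C. Detection: FRET substrate, 2 hr RT, then excitation 405 nm with emissions at 460 and 530 nm.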

[12] = target: Thyrotropin-releasing hormone receptor (Homo sapiens) (UniProt P34981); assay: qHTS assay to identify small molecule antagonists of the thyrotropin-releasing hormone receptor (TRHR) signaling pathway (AID 1346877; active means well fitted inhibition curve with a large enough effect in the repeat runs, not every such curve was filed as active; further: potency means the concentration at half of the fitted maximal effect)
Outline: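 Intracellular calcium fluorescence, read kinetically every second over 3 min, reports TRH-evoked signalling in HEK293 cells carrying TRHR. Test compounds were added 5 min ahead of a 1 nM TRH challenge.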

[13] = target: Thyrotropin-releasing hormone receptor (Homo sapiens) (UniProt P34981); assay: qHTS assay to identify small molecule agonists of the thyrotropin-releasing hormone receptor (TRHR) signaling pathway (AID 1346891; calls by dose curve; further: potency means the concentration at half of the fitted maximal effect; on activation: series mostly up to about 58 µM)
Outline: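 Readout was intracellular calcium fluorescence in TRHR-Hek293 cells. Cells were incubated 18 h, dye-loaded 2 h at 37 °C, and treated with compound in agonist mode.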

[14] = Human pregnane X receptor (PXR) small molecule agonists, qHTS cell viability counter screen (AID 1346977); further: nearly all actives have a fitted effect of over 50% in size; further: potency means the concentration at half of the fitted maximal effect
Outline: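 In each well, the PXR reporter HepG2 line was checked for viability: CellTiter-Fluor reagent added 23hr post-dosing, fluorescence read after 1hr incubation at 37C.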

[15] = target: Thyrotropin receptor (Homo sapiens) (UniProt P16473); assay: qHTS assay to identify small molecule antagonists of the thyroid stimulating hormone receptor (TSHR) signaling pathway (AID 1259385; calls by dose curve; further: nearly all actives have a fitted effect of over 20% in size; further: potency means the concentration at half of the fitted maximal effect)
Outline: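 TSHR-HEK293 cells (800/well) plated 18 h, then compounds with Ro20-1724 and TSH at 1.5 ng/mL final, 30 min at room temperature. cAMP quantified by HTRF (cAMP-d2/anti-cAMP-cryptate, 1 h); 15 concentrations in triplicate.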

[16] = qHTS assay to identify small molecule antagonists of the TGF-beta/Smad signaling pathway - cell viability counter screen (AID 1346824); further: nearly all actives have a fitted effect of over 50% in size; further: potency means the concentration at half of the fitted maximal effect
Outline: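 SBE-bla HEK 293T cells, incubated overnight, then compound plus 0.25 ng/mL TGF-beta1 (stock added) for 5 hr at 37 C. Viability was read in the same wells by CellTiter-Glo luminescence after 30 min at room temperature.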

[17] = qHTS assay to identify small molecule agonists or antagonists of the thyroid stimulating hormone receptor (TSHR) signaling pathway - wild type cell line counter screen (AID 1259384; calls by dose curve)
Outline: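 Wild-type Hek293 cells, 800/well, 18 h at 37C, then compound with Ro20-1724 for 30 min RT. cAMP by HTRF (cAMP-d2/anti-cAMP cryptate), 1 h RT, fluorescence read. 15 concentrations, triplicates.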

[18] = target: Progesterone receptor (Homo sapiens) (UniProt P06401); assay: qHTS assay to identify small molecule antagonists of the progesterone receptor (PR) signaling pathway (AID 1346795; active means well fitted inhibition curve with a large enough effect in the signal ratio in the repeat runs, not every such curve was filed as active; the % refers to the signal ratio; further: potency means the concentration at half of the fitted maximal effect)
Outline: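 Stimulus R5020 at 1 nM final; cells HEK293T PR-UAS-bla; medium with 2% charcoal-stripped FBS; compound exposure 16 hr at 37C, 5% CO2; detection by FRET beta-lactamase substrate, 2 hr, room temperature.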

Measured: Potency

Thyrotropin-releasing hormone receptor (Homo sapiens), sequence (P34981 whole entry, looked up): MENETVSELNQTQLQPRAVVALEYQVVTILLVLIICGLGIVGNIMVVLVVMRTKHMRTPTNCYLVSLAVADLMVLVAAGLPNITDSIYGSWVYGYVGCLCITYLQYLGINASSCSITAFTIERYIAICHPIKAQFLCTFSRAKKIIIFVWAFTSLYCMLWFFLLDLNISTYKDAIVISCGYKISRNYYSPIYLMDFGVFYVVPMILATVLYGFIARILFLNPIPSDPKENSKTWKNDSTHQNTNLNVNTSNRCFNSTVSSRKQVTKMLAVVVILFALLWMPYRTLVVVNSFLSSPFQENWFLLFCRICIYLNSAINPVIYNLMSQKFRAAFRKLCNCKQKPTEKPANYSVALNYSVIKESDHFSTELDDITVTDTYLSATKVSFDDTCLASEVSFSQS
Thyrotropin receptor (Homo sapiens), sequence (P16473 whole entry, looked up): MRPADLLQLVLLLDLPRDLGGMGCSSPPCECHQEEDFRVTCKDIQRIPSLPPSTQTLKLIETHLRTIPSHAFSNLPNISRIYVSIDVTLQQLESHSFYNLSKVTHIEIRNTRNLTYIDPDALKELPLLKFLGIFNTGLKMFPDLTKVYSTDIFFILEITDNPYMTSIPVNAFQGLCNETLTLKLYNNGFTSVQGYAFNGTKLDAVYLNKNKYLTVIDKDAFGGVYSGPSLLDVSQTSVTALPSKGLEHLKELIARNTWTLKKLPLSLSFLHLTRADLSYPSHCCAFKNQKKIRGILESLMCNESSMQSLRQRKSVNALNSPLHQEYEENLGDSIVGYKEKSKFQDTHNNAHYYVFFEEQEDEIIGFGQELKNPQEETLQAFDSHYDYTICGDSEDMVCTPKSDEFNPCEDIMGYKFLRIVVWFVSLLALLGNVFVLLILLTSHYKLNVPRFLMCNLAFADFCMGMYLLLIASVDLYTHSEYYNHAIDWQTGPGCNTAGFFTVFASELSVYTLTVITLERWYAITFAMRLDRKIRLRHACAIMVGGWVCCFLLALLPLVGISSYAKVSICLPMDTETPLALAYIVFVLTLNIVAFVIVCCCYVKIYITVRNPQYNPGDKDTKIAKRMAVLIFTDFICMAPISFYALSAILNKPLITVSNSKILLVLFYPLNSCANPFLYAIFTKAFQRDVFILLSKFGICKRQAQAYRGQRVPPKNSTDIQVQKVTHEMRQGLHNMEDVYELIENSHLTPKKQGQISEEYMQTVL
Androgen receptor (Homo sapiens), sequence (P10275 whole entry, looked up): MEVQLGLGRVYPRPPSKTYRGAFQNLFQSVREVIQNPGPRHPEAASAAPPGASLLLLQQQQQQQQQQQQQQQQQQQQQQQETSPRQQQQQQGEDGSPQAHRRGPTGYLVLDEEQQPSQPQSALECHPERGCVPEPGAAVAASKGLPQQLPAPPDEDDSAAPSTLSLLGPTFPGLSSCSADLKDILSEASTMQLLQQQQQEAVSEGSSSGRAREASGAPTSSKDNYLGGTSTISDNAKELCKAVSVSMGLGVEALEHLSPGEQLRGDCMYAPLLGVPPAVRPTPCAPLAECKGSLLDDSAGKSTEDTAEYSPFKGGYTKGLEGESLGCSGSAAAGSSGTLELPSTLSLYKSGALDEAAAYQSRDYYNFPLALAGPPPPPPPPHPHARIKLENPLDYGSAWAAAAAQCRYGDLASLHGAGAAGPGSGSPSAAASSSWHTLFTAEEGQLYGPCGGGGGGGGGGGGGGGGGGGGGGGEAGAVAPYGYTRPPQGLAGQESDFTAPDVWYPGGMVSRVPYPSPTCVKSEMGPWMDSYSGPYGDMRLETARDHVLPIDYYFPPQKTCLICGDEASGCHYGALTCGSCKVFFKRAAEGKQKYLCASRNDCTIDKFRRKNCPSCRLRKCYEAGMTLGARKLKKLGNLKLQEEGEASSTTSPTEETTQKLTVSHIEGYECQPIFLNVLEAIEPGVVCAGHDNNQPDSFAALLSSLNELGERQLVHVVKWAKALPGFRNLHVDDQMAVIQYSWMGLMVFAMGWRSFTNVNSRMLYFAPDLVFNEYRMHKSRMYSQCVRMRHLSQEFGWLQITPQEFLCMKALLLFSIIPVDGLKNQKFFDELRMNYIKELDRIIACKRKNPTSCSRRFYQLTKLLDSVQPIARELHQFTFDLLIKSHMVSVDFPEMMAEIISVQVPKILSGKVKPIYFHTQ
Estrogen receptor (Homo sapiens), sequence (P03372 whole entry, looked up): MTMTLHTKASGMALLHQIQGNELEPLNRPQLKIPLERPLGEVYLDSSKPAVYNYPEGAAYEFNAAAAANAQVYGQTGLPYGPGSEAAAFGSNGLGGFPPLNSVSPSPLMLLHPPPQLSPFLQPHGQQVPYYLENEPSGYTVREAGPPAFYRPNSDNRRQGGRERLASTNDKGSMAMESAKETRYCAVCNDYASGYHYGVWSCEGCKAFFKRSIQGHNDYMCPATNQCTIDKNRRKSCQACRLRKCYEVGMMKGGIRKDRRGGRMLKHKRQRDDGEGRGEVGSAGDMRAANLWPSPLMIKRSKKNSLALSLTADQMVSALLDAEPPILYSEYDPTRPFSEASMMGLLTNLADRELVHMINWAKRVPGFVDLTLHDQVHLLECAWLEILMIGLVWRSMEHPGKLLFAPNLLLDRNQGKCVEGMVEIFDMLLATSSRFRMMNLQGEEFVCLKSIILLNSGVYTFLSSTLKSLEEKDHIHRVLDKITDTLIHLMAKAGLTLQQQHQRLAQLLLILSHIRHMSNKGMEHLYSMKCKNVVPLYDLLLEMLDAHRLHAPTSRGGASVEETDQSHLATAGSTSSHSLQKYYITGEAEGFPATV
Progesterone receptor (Homo sapiens), sequence (P06401 whole entry, looked up): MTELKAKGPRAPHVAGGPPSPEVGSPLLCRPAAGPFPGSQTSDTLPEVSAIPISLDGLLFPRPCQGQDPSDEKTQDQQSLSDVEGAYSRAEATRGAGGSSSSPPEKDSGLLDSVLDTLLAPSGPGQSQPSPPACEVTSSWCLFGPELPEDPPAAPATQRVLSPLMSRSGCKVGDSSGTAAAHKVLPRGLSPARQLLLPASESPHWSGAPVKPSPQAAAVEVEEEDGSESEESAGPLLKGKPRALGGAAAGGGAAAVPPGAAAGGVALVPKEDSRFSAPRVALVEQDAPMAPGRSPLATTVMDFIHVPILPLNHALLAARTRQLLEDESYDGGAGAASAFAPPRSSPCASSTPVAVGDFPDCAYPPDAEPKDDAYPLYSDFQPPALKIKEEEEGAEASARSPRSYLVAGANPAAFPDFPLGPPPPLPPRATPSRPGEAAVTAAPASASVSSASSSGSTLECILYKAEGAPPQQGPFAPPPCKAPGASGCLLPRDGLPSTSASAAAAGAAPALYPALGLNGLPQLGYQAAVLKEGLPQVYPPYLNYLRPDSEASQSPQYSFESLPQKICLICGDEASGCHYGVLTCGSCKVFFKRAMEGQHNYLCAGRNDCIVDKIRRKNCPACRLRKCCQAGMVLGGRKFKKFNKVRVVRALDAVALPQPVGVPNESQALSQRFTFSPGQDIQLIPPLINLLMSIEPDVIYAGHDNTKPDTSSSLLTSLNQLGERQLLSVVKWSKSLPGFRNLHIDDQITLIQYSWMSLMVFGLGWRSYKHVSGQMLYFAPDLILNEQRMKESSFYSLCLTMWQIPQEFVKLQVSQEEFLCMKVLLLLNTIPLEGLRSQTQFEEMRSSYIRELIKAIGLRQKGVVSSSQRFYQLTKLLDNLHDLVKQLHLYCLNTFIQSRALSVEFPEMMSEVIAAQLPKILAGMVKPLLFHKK

Clc1ccc(Oc2ccccc2)cc1
not listed: [15] | [16] | [17] | [18]
inactive: all other assays above

C[C@H]1CC[C@@H]2[C@@H](C)[C@H]3[C@H](C[C@H]4[C@@H]5CC=C6CC(O[C@@H]7O[C@H](CO)[C@H](O)[C@H](O[C@@H]8O[C@H](CO)[C@@H](O)[C@H](O)[C@H]8O)[C@H]7O[C@H]7O[C@@H](C)[C@H](O)[C@@H](O)[C@H]7O)CC[C@]6(C)[C@H]5CC[C@]34C)N2C1 (some centres not stated)
inactive: [5]
active: [1] 22.4 µM | [2] 15.8 µM | [4] 25.1 µM | [15] 10 µM | [6] 28.2 µM | [8] 31.6 µM | [9] 22.4 µM | [16] 12.7 µM | [10] 12.7 µM | [12] 7.82 µM | [13] 8.99 µM | [14] 11.2 µM

CCCCCCCCc1ccc(O)cc1
active: [2] 15.4 µM | [18] 20.4 µM | [14] 54.8 µM
inactive: [1] | [3] | [17] | [15] | [16] | [10] | [11]

O=C1C=CC(=O)c2ccccc21
inactive: [3] | [5] | [7] | [18] | [8] | [9] | [13]
active: [1] 43.3 µM | [2] 21.7 µM | [4] 27.3 µM | [6] 30.6 µM | [16] 24.5 µM | [10] 49 µM | [12] 21.3 µM | [14] 48.6 µM

ClCc1ccc(Cl)cc1Cl
not listed: [3] | [11] | [12] | [13] | [18]
inactive: all other assays above

C[C@@H]1O[C@@H](O[C@@H]2C=C3CC[C@@H]4[C@H](CC[C@]5(C)[C@@H](c6ccc(=O)oc6)CC[C@]45O)[C@@]3(C)CC2)[C@H](O)[C@H](O)[C@H]1O
active: [2] 0.0094 µM | [3] 0.0298 µM | [4] 0.0094 µM | [15] 0.298 µM | [8] 0.0133 µM | [9] 0.0168 µM
inactive: [1] | [17] | [6] | [7] | [12] | [13]

Oc1ccc(C2(c3ccc(O)cc3)CCCCC2)cc1
active: [2] 57.9 µM | [4] 57.9 µM | [5] 14.5 µM | [14] 57.9 µM
inactive: [1] | [17] | [16] | [10] | [11] | [12] | [13]

CC(C)CCCCCCCOP(=O)(Oc1ccccc1)Oc1ccccc1
active: [18] 24.5 µM
not listed: [3] | [8] | [16] | [17]
inactive: all other assays above

From PubChem BioAssay (Tox21)
